Shown are actives, neighbours in structure and some others; about 3.6% of the full set was active somewhere.
HepG2 tox-1 = qHTS for Inhibitors of TGF-b: Cytotox Counterscreen; 410,000 compounds, 0.76% hits; Potency, µM (doses to about 46.1 µM), actives largely listed as cytotoxic; HepG2 CAGA-GFP viability, ATP luminescence, 18 h
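HepG2 CAGA-GFP cells (1000/well, DMEM with 1% FBS) received compound, then TGF-beta at 500 pg/mL final, and were incubated 18 hours at 37 degrees C. Viability was read by CellTiter-Glo luminescence. Media-only wells were set as complete cell-killing and DMSO as no toxicity.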
Nrf2 block = Nrf2 qHTS screen for inhibitors | A549 ARE-Fluc reporter, luciferase luminescence, 18-24 h | Potency, µM (series often up to 46 µM), usual class: inhibitors | 360,000 compounds, 2.1% hits; further: nearly all actives have a fitted effect of over 60% in size
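Cells were seeded and rested 2 h, then exposed to compounds for 18-24 h. CellTiter-Fluor was read first as a viability measure. BugLite was added 15 min before the final luminescent read of ARE-luciferase activity in A549 cells.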
Nrf2 ARE act = qHTS of Nrf2 Activators; AREc32 ARE-luciferase reporter (MCF7-derived line), luminescence, 24 h; Potency, µM (doses to about 46.1 µM), actives largely listed as activators; 410,000 compounds, 0.31% hits; AID 624171, 2012; further: nearly all actives have a fitted effect of over 65% in size
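AREc32 cells carrying an ARE-driven firefly luciferase reporter were seeded at 1000 cells/well in OPTI-MEM with 5% FBS, then exposed to compound for 24 hr at 37 deg C. Luminescence was read with Steady-Glo after 30 min at RT.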
TGFb inhibitor = qHTS for Inhibitors of TGF-b. HepG2 CAGA-GFP TGF-b/SMAD3 reporter, GFP fluorescence, 18 h; TGF-beta stimulated, 500 pg/mL final. Potency, µM (titrated, usually from 46.1 µM), hits mostly inhibitors. 410,000 compounds, 1.2% hits. AID 588855, 2011; further: nearly all actives have a fitted effect of over 65% in size
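Inhibition of TGF-beta-driven CAGA-GFP reporter expression in HEPG2 cells is measured by cellular GFP fluorescence after 18 h stimulation with 500 pg/mL recombinant TGF-beta in 1% FBS medium at 37 degrees C.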
A549 tox = Nrf2 qHTS screen for inhibitors: counterscreen for cytotoxicity; A549 ARE-Fluc cells, CellTiter-Fluor viability, 18-24 h; Potency, µM (highest dose often 46 µM), usual class: inhibitors; 390,000 compounds, 0.16% hits; AID 504648, 2011
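A549 ARE_Fluc cells in 5% FBS OPTI-MEM were exposed to compounds in concentration-response for 18-24 h at 37 deg C. Viability was read by CellTiter-Fluor fluorescence (Ex 405/Em 525) after 30 min, before the luciferase read.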
TGFb confirm = qHTS for Inhibitors of TGF-b: Confirmation of Cherry Picks | shares compounds with TGFb inhibitor | HepG2 CAGA-GFP TGF-b reporter, GFP fluorescence, 18 h; cells stimulated with TGF-beta, 500 pg/mL | Potency, µM (titrated, usually from 46.1 µM), hits mostly inhibitors | 1,600 compounds, 63% hits | AID 720534, 2013; further: nearly all actives have a fitted effect of over 65% in size
HepG2 tox-2 = qHTS for Inhibitors of TGF-b: Cytotox Counterscreen for Cherry Picks; shares compounds with TGFb inhibitor; HepG2 CAGA-GFP viability, ATP luminescence, 18 h; cells stimulated with TGF-beta, 500 pg/mL; Potency, µM (highest dose often 46.1 µM), actives largely listed as inhibitors; 1,600 compounds, 27% hits; further: nearly all actives have a fitted effect of over 70% in size
TGFb CCL64 inh = qHTS for Inhibitors of TGF-b: CCL64 Cells Orthogonal Assay for Cherry Picks. shares compounds with TGFb inhibitor. CCL64 CAGA-GFP reporter, TGF-b stimulated, GFP fluorescence, 18 h. Potency, µM (titrated, usually from 46.1 µM), actives largely listed as inhibitors. 1,600 compounds, 41% hits; further: nearly all actives have a fitted effect of over 65% in size
COP TGFb inh = qHTS for Inhibitors of TGF-b: Hit Validation in HepG2 Cells using COP promoter; Potency, µM (highest dose often 46.1 µM), hits mostly inhibitors; 1,600 compounds, 3% hits; shares compounds with TGFb inhibitor; HepG2 COP-GFP TGF-b reporter, GFP fluorescence, 18 h; cells stimulated by added recombinant TGF-beta; further: nearly all actives have a fitted effect of over 70% in size
Of the large screens only hits and unclear results are named; the others gave an inactive call (follow-up assays come after a bar, where shown); ! = not active in a repeat. The call rests on the fitted dose curve; in most records, active means well fitted curve in the direction sought with a large enough effect; inconclusive means small, poorly fitted or top-dose-only effect, or another doubt; inactive means no such curve, though single readings can be large; an effect the other way counts as inactive or inconclusive.

CC1(C)CC(=O)C=C(NC2=CC3OC(c4ccccc4)OCC3OC2=O)C1 (centres undefined)	Nrf2 block 16µM, TGFb inhibitor 8.9µM, A549 tox inconclusive | TGFb confirm 23µM | HepG2 tox-2 16µM | TGFb CCL64 inh 6.5µM | COP TGFb inh inactive
C#CCSc1nc(-c2ccccc2)c2cc(Cl)ccc2n1	none
COc1cc([N+](=O)[O-])ccc1NC(=O)C[n+]1ccccc1	Nrf2 block inconclusive
Nc1cc2[nH]c(=O)c3ccccc3c2cc1Br	Nrf2 block inconclusive, Nrf2 ARE act inconclusive, TGFb inhibitor 0.32µM | TGFb confirm inconclusive | HepG2 tox-2 1.5µM | TGFb CCL64 inh inactive | COP TGFb inh inactive
O=C(c1ccc2c(c1)OCO2)C1CCCN(Cc2ccc(OC(F)F)cc2)C1 (centres undefined)	Nrf2 block inconclusive, TGFb inhibitor inconclusive | TGFb confirm inconclusive | HepG2 tox-2 inconclusive | TGFb CCL64 inh inconclusive | COP TGFb inh inactive
Cc1ccc(N2CCN(C(=O)c3cc(C(=O)c4ccccc4C)c[nH]3)CC2)c(C)c1	TGFb inhibitor 18µM | TGFb confirm 6.5µM | HepG2 tox-2 inactive | TGFb CCL64 inh inconclusive | COP TGFb inh inactive
CCN(c1ccccc1)S(=O)(=O)c1ccc2c(c1)OCCO2	none
O=[N+]([O-])c1cc(Cl)ccc1N1CCN(c2ccccc2O)CC1	Nrf2 block inconclusive, TGFb inhibitor 7.1µM | TGFb confirm inconclusive | HepG2 tox-2 inactive | TGFb CCL64 inh inactive | COP TGFb inh inactive
COc1ccc2c(C)nc(Nc3nc(-c4ccccc4)cc(=O)[nH]3)nc2c1	Nrf2 block inconclusive, TGFb inhibitor 4µM | TGFb confirm 2.3µM | HepG2 tox-2 5.8µM | TGFb CCL64 inh inconclusive | COP TGFb inh inactive
Cc1cc(C)nc(/N=C(\N)Nc2ccc(OCc3ccccc3)cc2)n1	TGFb inhibitor 0.25µM | TGFb confirm 0.18µM | HepG2 tox-2 inconclusive | TGFb CCL64 inh 18µM | COP TGFb inh inactive
O=C(Nc1ccc(N2CCN(c3ncccc3C(F)(F)F)CC2)nc1)c1cccs1	Nrf2 block 21µM, TGFb inhibitor 4µM, A549 tox inconclusive | TGFb confirm inconclusive | HepG2 tox-2 inconclusive | TGFb CCL64 inh inconclusive | COP TGFb inh inactive
C=CCOc1ccc(C2NC(=S)NC3=C2CCc2ccccc23)cc1 (centres undefined)	none
O=c1c2ccccc2nc(SCc2ccc(F)cc2Cl)n1CCCN1CCOCC1	none
COc1ccc(S(=O)(=O)N2CCN(Cc3ccccc3)CC2)c(C)c1	none
O=c1[nH][nH]c(-c2ccccc2O)c1C(C[N+](=O)[O-])c1ccc(Br)cc1 (centres undefined)	TGFb inhibitor inconclusive
Cc1sc(NC(=O)Cc2ccc3c(c2)OCO3)nc1-c1ccc2c(c1)CCN2C(=O)c1ccccc1F	Nrf2 block inconclusive
Cc1ccc(S(=O)(=O)N2CCN(CCc3ccccc3)CC2)c(C)c1	Nrf2 block 18µM, TGFb inhibitor inconclusive | TGFb confirm 23µM | HepG2 tox-2 inconclusive | TGFb CCL64 inh inconclusive | COP TGFb inh inactive
COc1ccc(Cc2c(-c3cccc(Cl)c3)nc3c(C)cc(Br)cn23)c(C)c1	TGFb inhibitor inconclusive (no result: Nrf2 block, A549 tox)
O=C(c1ccco1)N1CCN(c2ncnc3scc(-c4ccc(F)cc4)c23)CC1	TGFb inhibitor 18µM | TGFb confirm 16µM | HepG2 tox-2 inactive | TGFb CCL64 inh inactive | COP TGFb inh inactive
COc1cccc(CN(C)C(=O)c2cc(S(=O)(=O)NCc3ccccc3)ccc2C)c1OC	none
O=C(O)c1ccccc1NC(=O)C1CCCO1 (centres undefined)	none
CCOc1ccc(N(CC(=O)Nc2ccccc2OCC)S(=O)(=O)c2c(C)noc2C)cc1	TGFb inhibitor 5µM | TGFb confirm 6.5µM | HepG2 tox-2 inactive | TGFb CCL64 inh 4.1µM | COP TGFb inh inactive
Cn1c(NCC2CCCCC2)nc2cc(-c3ccsc3)sc2c1=O	Nrf2 ARE act 2µM, TGFb inhibitor inconclusive (no result: Nrf2 block, A549 tox) | TGFb confirm 23µM | HepG2 tox-2 inconclusive | TGFb CCL64 inh inconclusive | COP TGFb inh inactive
CC(=O)N(Cc1ccc(F)cc1)C1=C(NCc2ccccc2)C(=O)c2ccccc2C1=O	HepG2 tox-1 3.2µM, Nrf2 block 6.3µM, TGFb inhibitor 6.3µM, A549 tox 10µM | TGFb confirm 7.3µM | HepG2 tox-2 3.7µM | TGFb CCL64 inh 3.7µM | COP TGFb inh inconclusive
COc1ccc(OC)c(N(CC(=O)Nc2ccccc2C(=O)NCc2ccco2)S(C)(=O)=O)c1	none
Cc1nc2c(ccc3nc(NC(=O)Cc4ccccc4)sc32)s1	none
COc1ccccc1-n1cnc2cc(NCc3ccco3)ccc21	TGFb inhibitor 8.9µM | TGFb confirm 13µM | HepG2 tox-2 inactive | TGFb CCL64 inh 21µM | COP TGFb inh inactive
Cc1cccc(N2CCN(C(=O)C3COc4ccccc4O3)CC2)c1C (centres undefined)	TGFb inhibitor 11µM | TGFb confirm 16µM | HepG2 tox-2 inactive | TGFb CCL64 inh inconclusive | COP TGFb inh inactive
CC(=O)Nc1ccc(S(=O)(=O)N2CCN(Cc3nc4sc(C)c(C)c4c(=O)[nH]3)CC2)cc1	TGFb inhibitor inconclusive | TGFb confirm inactive | HepG2 tox-2 inactive | TGFb CCL64 inh inactive | COP TGFb inh inactive
CCCCC[C@H]1CN(CCc2ccccc2)C(=O)[C@@H]1CC(=O)NCc1ccc(OC)cc1	HepG2 tox-1 7.1µM!, Nrf2 block 26µM, TGFb inhibitor 10µM, A549 tox inconclusive | TGFb confirm inconclusive | HepG2 tox-2 inactive | TGFb CCL64 inh inconclusive | COP TGFb inh inactive
Cc1cc(C)nc(/N=C(\N)Nc2ccc(CC(=O)OC(C)C)cc2)n1	Nrf2 block inconclusive, TGFb inhibitor 10µM | TGFb confirm inconclusive | HepG2 tox-2 inactive | TGFb CCL64 inh inconclusive | COP TGFb inh inactive
O=C(/C=C/[C@H]1O[C@@H](n2cnc3c(NC(=O)c4ccccc4)ncnc32)[C@H](O)[C@@H]1O)NCc1ccc2c(c1)OCO2	none (no result: Nrf2 block, A549 tox)

Screens deposited in PubChem BioAssay by National Center for Advancing Translational Sciences (NCATS).
